The subject of assay [1] is PA-1. Nature of the assay: Primary qHTS to identify gynecologic anti-cancer compounds using libraries of approved drugs and bioactive compounds (AID 1345084). Further: nearly all actives have a fitted effect of over 55% in size. Further: potency means the concentration at half of the fitted maximal effect. As to conditions: Gynecologic cancer cell panel viability, ATPlite luminescence, 48 h; series mostly up to 57.5 µM. Put shortly: (§1)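 Luminescence from the ATPlite ATP-monitoring reagent indicates viable cell number; lower signal means cytotoxicity. Cells received compound 16 h after seeding and were exposed for 48 h across five concentrations.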

Assay [2] concerns Tov-21-G. Described as above. The settings on record: Gynecologic cancer cell panel viability, ATPlite luminescence, 48 h; series mostly up to 57.5 µM. Put shortly: as §1
Background: In ATP-based viability assays light output follows the ATP content of the culture.

Assay [3] concerns Tov112D. The assay is described as above. As to conditions: Gynecologic cancer cell panel viability, ATPlite luminescence, 48 h; series mostly up to 57.5 µM. Put shortly:
as §1

Assay [4] is described as follows: Drug repurposing screens with cells derived from glioblastoma tumor samples (AID 1345199). Further: nearly all actives have a fitted effect of over 40% in size. Further: potency means the concentration at half of the fitted maximal effect. As to conditions: GBM patient neurospheres viability, ATP luminescence, 48 h. Put shortly:
(§2)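 Four patient lines of CD133+ GBM neurospheres were screened at several concentrations; hits were retested in those lines plus three slower-growing GBM lines, using 48-hour treatment and ATP-based viability.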

For assay [5], the system named is astro. The description is as above. As to conditions: viability, ATP luminescence, 48 h; series mostly up to 45.9 µM. The procedure, abridged: as §2
Assay [6] is described as follows: qHTS assay to identify inhibitors of the type 1 interferon - major histocompatibility complex class I in skeletal muscle: Counter screen cell viability and HiBit confirmation (AID 1347412). Further: nearly all actives have a fitted effect of over 60% in size. The settings on record: iHSKM muscle cells + IFN-b, HiBiT or CellTiter-Glo, 24 h; Potency: HiBiT; Viability, at 45.9 µM (top of the series). The procedure, abridged: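 HLA-B*08:01–HiBiT knock-in immortalized human myoblasts (C25cl48) stimulated with 4.0 ng/ml human IFN-beta and dosed with compound in a 12-point 1:3 titration (top final 46 uM). After 24 hrs at 37 C, HiBiT lytic luminescence or CellTiter Glo ATP read out.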
For orientation: In qHTS, concentration-response curves come from the screen itself.

For assay [7], the system named is SKOV3. Put plainly: Primary qHTS to identify gynecologic anti-cancer compounds using libraries of approved drugs and bioactive compounds (AID 1345084). Further: nearly all actives have a fitted effect of over 55% in size. Further: potency means the concentration at half of the fitted maximal effect. The settings on record: Gynecologic cancer cell panel viability, ATPlite luminescence, 48 h; series mostly up to 57.5 µM. The procedure, abridged:
as §1

[8] abbreviates: at 45.9 µM (top of the series), tumour line B.
[9] abbreviates: at 45.9 µM (top of the series), tumour line D.
Where [10] appears, read: at 46.1 µM (top of the series), tumour line C.
Setting [11] is: at 46 µM (top of the series), tumour line A.

“And” between values parts separate entries of the source, which are not always exact repeats. Identical values can stand only once. Results filed as inconclusive are left out. Unmarked numbers belong to inactive results. The source made the active and inactive calls. The call rests on the fitted dose curve; in most records, active means well fitted curve in the direction sought with a large enough effect; inconclusive means small, poorly fitted or top-dose-only effect, or another doubt; inactive means no such curve, though single readings can be large; an effect the other way counts as inactive or inconclusive.
On the % scale 0 is the no-effect control and ±100 the full control effect.

Consider `CCCCC/C=C\C/C=C\CCCCCCCC(=O)NC(C)c1ccccc1` (stereo not given), for which the Potency entry in assay [1], in assay [2], in assay [3] and in assay [5] was “inactive” throughout. In addition, the activity, negative = cell killing is -3.69% in assay [4] (setting [8]), -27.1% in assay [4] (setting [9]) and -9.18% in assay [4] (setting [10]). In assay [4] (tumour line A), the Potency is 11.2 µM (active).

Consider `CCOC(=O)O[C@]1(C(=O)OCCl)CC[C@H]2[C@@H]3CCC4=CC(=O)C=C[C@]4(C)[C@H]3[C@@H](O)C[C@@]21C`, for which the Potency entry in assay [1], in assay [2], in assay [3] and in assay [6] was “inactive” each time.

As to `CN1CC[C@H](c2c(O)cc(O)c3c(=O)cc(-c4ccccc4Cl)oc23)[C@H](O)C1`, the results for the Potency in assay [1] and in assay [3] were 0.447 µM (active) and 1.12 µM (active), respectively.

Consider `CC(CCc1ccc2c(c1)OCO2)NN` (stereo not given), for which the Potency entry in assay [1], in assay [2], in assay [3] and in assay [5] was “inactive” in each case. Moreover, the values for the activity, negative = cell killing in assay [4] (setting [8]), in assay [4] (setting [9]) and in assay [4] (setting [10]) were -11.1%, -1.96% and -0.872%, respectively.

For `CC(NN)c1ccccc1` (stereo not given), the Potency entry in assay [1], in assay [2], in assay [3] and in assay [5] was “inactive” throughout. Moreover, the activity, negative = cell killing was -17.4% in assay [4] (setting [8]), -5.52% in assay [4] (setting [9]), -23.7% in assay [4] (setting [11]) and -0.872% in assay [4] (setting [10]).

On to `Nc1ccc2cc3ccc(N)cc3nc2c1`, for which the Potency was 7.94 µM (active) in assay [1]; 28.2 µM (active) in assay [3]; 22.4 µM (active) in assay [4] (tumour line A); 14.1 µM (active) in assay [4] (tumour line B); 7.94 µM (active) in assay [4] (tumour line D); 10 µM (active) in assay [5]. Further, the activity, negative = cell killing in assay [4] (setting [10]) is -19.3%.

As for `CCCCCCCCCCCCCC[N+](C)(C)C`, the Potency in assay [1] is 11.2 µM (active); in assay [2], 5.62 µM (active); in assay [3], 14.1 µM (active); in assay [5], 10 µM (active).

Turning to `Cc1cc(O)c2c(O)c3c(O)cccc3cc2c1`, the Potency result in assay [1], in assay [2], in assay [3] and in assay [5] was “inactive” in each case. For the same molecule, the activity, negative = cell killing in assay [4] (setting [8]) was -27.7%. Besides, in assay [4] (tumour line A), the Potency is 14.1 µM (active).

For the molecule `Nc1ccc2c(c1)CN1C(=O)c3ccccc3C1=N2`, the Potency in assay [7] was 7.94 µM (active); in assay [2] it was 10 µM (active).

As for `O=C1Nc2ccccc2C1(c1ccc(O)cc1)c1ccc(O)cc1`, the Potency entry in assay [1] and in assay [6] was “inactive” in each case.

In the case of `Cc1ccc(O)cc1`, the Potency entry in assay [1], in assay [2], in assay [3] and in assay [5] was “inactive” in each case. The activity, negative = cell killing in assay [4] (setting [8]) is -22.9% and -5.16%; in assay [4] (setting [9]), -8.77% and -8.54%; in assay [4] (setting [11]), -10.9%; in assay [4] (setting [10]), 8.95% and -5.08%.

In the case of `Cc1nc([N+](=O)[O-])cn1-c1ccc([N+](=O)[O-])cc1`, the Potency entry in assay [1], in assay [2], in assay [3] and in assay [5] was “inactive” in each case. For the same molecule, the activity, negative = cell killing is -9.26% in assay [4] (setting [8]), -5.48% in assay [4] (setting [9]), -16.5% in assay [4] (setting [11]) and 4.99% in assay [4] (setting [10]).

For the molecule `CC(NCCC(c1ccccc1)c1ccccc1)c1ccccc1` (stereo not given), the Potency entry in assay [2] is “inactive”. Also, in assay [5], the Potency was 25.1 µM (active).

On to `O=C1NC2CCCCN2C12CCN(CCCN1c3ccccc3CCc3ccc(Cl)cc31)CC2` (stereo not given), for which, in assay [2], the Potency entry was “inactive”. Further, the Potency in assay [5] is 20 µM (active).

Take `CCN(CC)CCNC(=O)c1ccc(NS(C)(=O)=O)cc1`: the activity, negative = cell killing in assay [4] (setting [8]) is -2.38%; in assay [4] (setting [9]), -14.7%; in assay [4] (setting [10]), -3.28%. Besides, the Potency result in assay [5] is “inactive”.

`NC(N)=NCCCCN=C(N)N`: the activity, negative = cell killing is -8.5% in assay [4] (setting [8]), -4.71% in assay [4] (setting [9]), -10% in assay [4] (setting [11]) and -21.5% in assay [4] (setting [10]). For the same molecule, in assay [5], the Potency result is “inactive”.

Take `CCN(CC)CCOc1ccc(/C(=C(\Cl)c2ccccc2)c2ccccc2)cc1`: the Potency entry in assay [3] and in assay [6] was “inactive” throughout. Moreover, in assay [5], the Potency is 17.8 µM (active).

Regarding `O=C(Nc1ccc(Cl)cc1)Nc1ccc(Cl)c(C(F)(F)F)c1`, the results for the Potency in assay [3] and in assay [5] were 31.6 µM (active) and 10 µM (active), respectively.

As for `C[N+](C)(C)CCO`, the activity, negative = cell killing in assay [4] (setting [8]) is -20.6% and -4.58%; in assay [4] (setting [9]), -15.3% and -5.56%; in assay [4] (setting [11]) it was -28.3% and -25.4%; in assay [4] (setting [10]) it was 20.9% and 13.7%. The Potency entry in assay [5] is “inactive”.

With `Nc1c2ccccc2nc2ccccc12`, the Potency in assay [2] is 14.1 µM (active); in assay [4] (tumour line A) it was 25.1 µM (active); in assay [4] (tumour line B), 12.6 µM (active); in assay [4] (tumour line D) it was 10 µM (active); in assay [5], 10 µM (active). Also, the activity, negative = cell killing in assay [4] (setting [10]) is -4.16%.

These data come from PubChem BioAssay (NCATS).
